Screens as filed in PubChem BioAssay.
TDP1 cell noCPT: qHTS for Inhibitors of human tyrosyl-DNA phosphodiesterase 1 (TDP1): qHTS in cells in absence of CPT. DT40 Tdp1-/- hTDP1 cells, no CPT, ATP luminescence, 48 h. Potency, µM (doses to about 46.2 µM), actives largely listed as inhibitors. 420,000 tested, 15% active. AID 686978, 2013; also: nearly all actives have a fitted effect of over 55% in size
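Compound effects on proliferation are scored in DT40 Tdp1-/-;hTDP1 cells in the absence of CPT. ATP levels (CellTiter-Glo luminescence) are recorded after a ≥48 hr, 37 °C incubation.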
DT40 TDP1 CPT: growth inhibition of DT40 Tdp1-/-;hTDP1 cells with camptothecin (screen for TDP1 inhibitors) | AID 686979 | chicken DT40 Tdp1-/-;hTDP1 cells + 20 nM CPT, ATP luminescence, 48 h | 420,000 tested, 12% active | Potency, µM (top dose mostly 46.2 µM), most hits filed as inhibitors; also: nearly all actives have a fitted effect of over 55% in size
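Chicken DT40 Tdp1-/- cells complemented with human TDP1, 400 cells/well, exposed to compounds plus 20 nM camptothecin for at least 48 h at 37 C; viability read as ATP content by CellTiter-Glo luminescence.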
VDR inh: vitamin D3 receptor (human) inhibition. 400,000 tested, 0.93% active. VDR-SRC2-3 peptide fluorescence polarization, 2 h. P11473. Potency, µM, actives largely listed as inhibitors
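FP read-out; VDR + SRC2-3 coactivator peptide; 23 nl compound by pintool; 2 h RT incubation; reagents held at 4 deg C, protected from light.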
KAT2A inh: blocks human GCN5L2 histone acetyltransferase; Potency, µM (highest dose often 58.9 µM), actives largely listed as inhibitors; AID 504327; GCN5L2 HAT assay, ThioGlo1 CoA-SH fluorescence; 390,000 tested, 0.21% active; Q92830
Target sequence (Q92830 whole entry, looked up): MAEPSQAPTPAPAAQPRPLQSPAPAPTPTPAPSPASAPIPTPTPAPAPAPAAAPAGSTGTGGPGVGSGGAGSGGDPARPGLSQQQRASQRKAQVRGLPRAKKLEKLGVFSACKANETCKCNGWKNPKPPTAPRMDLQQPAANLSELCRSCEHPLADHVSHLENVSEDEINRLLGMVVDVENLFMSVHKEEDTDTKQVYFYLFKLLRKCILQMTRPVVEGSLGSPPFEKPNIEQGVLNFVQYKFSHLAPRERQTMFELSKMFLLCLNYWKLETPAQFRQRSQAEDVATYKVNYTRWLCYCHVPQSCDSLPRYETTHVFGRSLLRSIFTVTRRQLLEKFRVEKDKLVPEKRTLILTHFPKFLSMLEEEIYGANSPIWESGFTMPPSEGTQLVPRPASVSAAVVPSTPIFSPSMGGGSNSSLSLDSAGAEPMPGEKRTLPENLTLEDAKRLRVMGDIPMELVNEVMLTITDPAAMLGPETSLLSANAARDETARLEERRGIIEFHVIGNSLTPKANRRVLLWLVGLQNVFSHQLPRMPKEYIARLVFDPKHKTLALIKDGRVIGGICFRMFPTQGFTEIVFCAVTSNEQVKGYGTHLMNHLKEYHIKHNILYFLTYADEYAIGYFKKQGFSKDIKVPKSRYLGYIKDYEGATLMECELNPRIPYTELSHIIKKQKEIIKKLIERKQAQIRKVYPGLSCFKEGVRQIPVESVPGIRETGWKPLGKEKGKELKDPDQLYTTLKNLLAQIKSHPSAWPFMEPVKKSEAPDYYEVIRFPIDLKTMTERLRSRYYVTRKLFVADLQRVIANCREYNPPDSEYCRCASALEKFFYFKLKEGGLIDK
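ThioGlo1-coupled HAT assay: 20nM GCN5L2, 70uM acetyl-CoA, 75uM H3(1-25) peptide, pH 7.5. Fluorescence read at 340/540nm at start and after 20 min at room temperature.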
PLK1 PBD inh: inhibitors of human PLK1 polo-box domain binding. Plk1 PBD binding of FITC phosphopeptide, fluorescence polarization. Potency, µM, hits mostly inhibitors. P53350. 360,000 tested, 2.8% active; also: series mostly up to about 57 µM; nearly all actives have a fitted effect of over 65% in size
TDP1 inh: inhibitors of human tyrosyl-DNA phosphodiesterase TDP1. recombinant TDP1, AlphaScreen DNA substrate cleavage. AID 485290. 350,000 tested, 0.28% active. Potency, µM (titrated, usually from 130 µM), usual class: inhibitors; also: nearly all actives have a fitted effect of over 40% in size
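Recombinant E. coli-expressed Tdp1 (1 nM) preincubated with compound 15 min at RT, then 5'-biotin/3'-phosphotyrosine-FITC DNA substrate (15 nM) added for 5 min. AlphaScreen beads (10 ug/ml) added, 10 min RT; tyrosine-FITC cleavage read as signal loss.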
Large screens that a line does not name were inactive. Sampled rows, rich in hits. Any-hit rate of the full collection: about 18%. Calls follow the shape of the dose curve; as a rule, active = well fitted curve in the direction sought with a large enough effect; inconclusive = small, poorly fitted or top-dose-only effect, or another doubt; inactive = no such curve, though single readings can be large; an effect the other way counts as inactive or inconclusive.

CN(C)S(=O)(=O)c1ccc(C(=O)Nc2nnc(-c3ccco3)o2)cc1	TDP1 cell noCPT inconclusive, DT40 TDP1 CPT 21µM
COC(=O)c1cc(S(=O)(=O)NCCN2CCN(c3ccccc3F)CC2)c[nH]1	DT40 TDP1 CPT inconclusive, PLK1 PBD inh 21µM
CCOC(=O)CN(C(=O)Cn1nnc(-c2ccc(OC)cc2)n1)C(C(=O)NC1CCCC1)c1ccc(F)cc1 (centres undefined)	DT40 TDP1 CPT inconclusive
CCC(=O)Nc1ccc(S(=O)(=O)Nc2cc(C)on2)cc1	none
O=C(c1cc(-c2ccc(Br)cc2)n[nH]1)N1CCN(S(=O)(=O)c2ccc(Cl)s2)CC1	TDP1 cell noCPT inconclusive, DT40 TDP1 CPT inconclusive (no result: PLK1 PBD inh)
Fc1cccc(CNc2ncnc3ccc(-c4ccccc4Cl)cc23)c1	none (no result: TDP1 cell noCPT, DT40 TDP1 CPT, VDR inh, PLK1 PBD inh, TDP1 inh)
CCOC(=O)c1c(NC(=O)c2ccn(CC)n2)sc2c1CCC2	TDP1 cell noCPT inconclusive
CC(C)c1ccc(C2CC(c3ccc(Br)cc3)=NN2C(N)=S)cc1 (centres undefined)	TDP1 cell noCPT 9.2µM, DT40 TDP1 CPT 14.6µM
COc1ccc(-c2noc(CSc3nnc(-c4ccncc4)n3-c3ccccc3)n2)cc1	TDP1 cell noCPT 23µM, DT40 TDP1 CPT 16µM (no result: PLK1 PBD inh)
Cc1ccccc1C(=O)N1CCN(c2ccccn2)CC1	none
COCCNC(=O)C1(C)CCCN(C(=O)Cc2ccc3ccccc3c2)C1 (centres undefined)	TDP1 cell noCPT inconclusive, DT40 TDP1 CPT inconclusive (no result: VDR inh, KAT2A inh, TDP1 inh)
COc1ccc(OC)c2c1sc(=NC(=O)C(C)(C)C)n2C	TDP1 cell noCPT inconclusive, DT40 TDP1 CPT 21µM
OC1(CN2CCOCC2)C2CN3CCN(C2)CC1(c1ccccc1)C3 (centres undefined)	TDP1 cell noCPT inconclusive, DT40 TDP1 CPT 29µM, PLK1 PBD inh 21µM
COc1ccccc1/C=C/C=N/n1c(C)nnc1C	none
Cc1[nH]c2ccc(C(=O)Nc3ccncc3)cc2c1C	TDP1 cell noCPT 12µM, DT40 TDP1 CPT 13µM (no result: TDP1 inh)
COc1ccc([C@]23Cc4cc(OC)c(OC)cc4C(O2)C2=C(CC(C)(C)CC2=O)O3)cc1	none (no result: TDP1 cell noCPT, DT40 TDP1 CPT, VDR inh, PLK1 PBD inh, TDP1 inh)
CC(C)C1C(=O)N(Cc2cn(CCC3OCCO3)nn2)CCS(=O)(=O)N1Cc1ccc(-c2ccc(F)cc2Cl)cc1 (centres undefined)	TDP1 cell noCPT 21µM, DT40 TDP1 CPT inconclusive (no result: VDR inh, KAT2A inh, TDP1 inh)
COc1ccc(-c2nc3ccc(C)cn3c2CC2CCCCC2)cc1OC	TDP1 cell noCPT 18µM, DT40 TDP1 CPT 18µM (no result: VDR inh, KAT2A inh, TDP1 inh)
Cc1nc2sc3c(NCc4ccco4)ncnc3c2c2c1COC(C)(C)C2	TDP1 cell noCPT 23µM, DT40 TDP1 CPT inconclusive
CCN(CC)CCC(c1cc(OC)c(OC)c(OC)c1)c1c(OC)cc(OC)c2c1OC(=O)CC2c1ccc(N(C)C)cc1 (centres undefined)	none (no result: TDP1 cell noCPT, DT40 TDP1 CPT, KAT2A inh, PLK1 PBD inh)
O=C(NCCN1CCOCC1)c1ccc(NC(=O)c2ccc(Br)o2)cc1	none (no result: VDR inh, KAT2A inh, TDP1 inh)
COc1ccc(NC(=O)C[C@H]2C(=O)N(Cc3cccnc3)C[C@@H]2Cc2ccccc2)cc1	none (no result: VDR inh, KAT2A inh, TDP1 inh)
CCOc1ccccc1C(=O)Nc1cc2c(cc1N1CCOCC1)n(C)c(=O)n2C	TDP1 cell noCPT 16.4µM, DT40 TDP1 CPT 14.6µM (no result: PLK1 PBD inh)
Cc1ccc(CNC(=O)C(C(C)C)N2Cc3ccccc3C2=O)cc1 (centres undefined)	TDP1 cell noCPT inconclusive, DT40 TDP1 CPT inconclusive (no result: PLK1 PBD inh)
Cc1ccc(NS(=O)(=O)c2ccc(NC(=O)c3ccc(-c4ccccc4)cc3)cc2)c(C)c1	TDP1 cell noCPT 23.1µM, DT40 TDP1 CPT 23.1µM, PLK1 PBD inh 23.8µM (no result: KAT2A inh, TDP1 inh)
COC(=O)[C@H](CC(C)C)NS(=O)(=O)NC(=O)OC(C)(C)C	none (no result: VDR inh, KAT2A inh, PLK1 PBD inh, TDP1 inh)
COc1ccc(NC(=O)C2CC23CCN(Cc2cccc4ncccc24)CC3)cc1Cl (centres undefined)	TDP1 cell noCPT inconclusive (no result: VDR inh, KAT2A inh, PLK1 PBD inh, TDP1 inh)
CCC(=O)N1N=C(c2ccc(Cl)cc2)CC1c1ccco1 (centres undefined)	TDP1 cell noCPT 11.6µM, DT40 TDP1 CPT 23.1µM
COc1ccc(OCc2nn[nH]n2)cc1	none (no result: TDP1 inh)
